Data published in article PMC5540273 (PLoS ONE, 2017).

System: T1, NIM1
T1 construct: gene MGC42105
Conditions: concentration: 1 μM, replicates: in singlicate; n = 1
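Note: KINOMEscan kinase panel screen.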

Question: For Cl.c1ccc(-c2ccc3c(Nc4ccc5[nH]ccc5c4)ccnc3c2)nc1 [GW440138], which “%Inh” value is on record?
Answer: 29%

Question: O=C(Nc1ccccc1F)NC1CCN(c2ccnc(Nc3ccc(F)cc3)n2)CC1 [GSK1379800] was tested. Which “%Inh” value did it give?
Answer: 32%

Question: How did the “%Inh” value turn out when Cc1cccc(NC(=O)Nc2ccc(Oc3ncnc4ccn(C)c34)cc2)c1 was run?
Answer: 0%

Question: How did the “%Inh” value turn out when COc1cccc(C2=C(Nc3ccc(Cl)c(C(=O)O)c3)C(=O)NC2=O)c1 [SB-390769] was run?
Answer: 100%

Question: How did the “%Inh” value turn out when COc1cccc(-c2ccc3c(NC(=O)C4CC4)n[nH]c3n2)c1 [SB-710903] was run?
Answer: 46%

Question: How did the “%Inh” value turn out when CN1CCN(CCCNc2nccc(-c3c(-c4ccc(F)cc4)nn4cc(C(F)(F)F)ccc34)n2)CC1 [GW621581] was run?
Answer: 0%

Question: With COCCOCCOc1cc2ncc3c4ccc(C#N)cc4[nH]c3c2cc1OC as the compound, how does the “%Inh” value read?
Answer: 48%

Question: How did the “%Inh” value turn out when O=C(Nc1cccc(-c2nn3ncccc3c2-c2ccnc(Nc3ccccc3)n2)c1)c1c(F)cccc1F [GSK198271] was run?
Answer: 4%

Question: How did the “%Inh” value turn out when c1ccc(-c2n[nH]cc2Nc2ccnc3ccccc23)nc1 [GW694077] was run?
Answer: 25%

Question: With COC(=O)Nc1nc2ccc(Oc3ccc(NC(=O)Nc4cc(C(F)(F)F)ccc4F)cc3)cc2n1C.Cl [GW692089] as the compound, how does the “%Inh” value read?
Answer: 32%

Question: Which “%Inh” value does the source give for Cn1cc(-c2ccc3c(c2)CCN3C(=O)Cc2cccc(Cl)c2)c2c(N)ncnc21 [GSK2606590] here?
Answer: 0%

Question: CC(C)(C)c1ccc2nccc(Nc3cccc(O)c3)c2c1 [GW856795] was tested. Which “%Inh” value did it give?
Answer: 30%

Question: With COc1cc(Nc2nccc(N3CCC(NC(=O)Nc4cccc(C(C)=O)c4)C3)n2)cc(OC)c1OC (centres unmarked) [GSK1379753] as the compound, how does the “%Inh” value read?
Answer: 11%

Question: How did the “%Inh” value turn out when O=C(Nc1n[nH]c2nc(-c3ccc(O)cc3)ccc12)C1CC1 [SB-710363] was run?
Answer: 0%

Question: With c1ccc(-c2cnc3nccnn23)cc1 [AH20685] as the compound, how does the “%Inh” value read?
Answer: 0%

Question: CN(C)Cc1ccc(-c2ccc3c(Nc4ccc(Oc5ccccn5)cc4)ccnc3c2)o1 [GW567148] was tested. Which “%Inh” value did it give?
Answer: 23%

Question: NCCCC(NC(=O)c1cc(Br)c(-c2ccnc3[nH]ccc23)s1)c1ccccc1.O=C(O)C(F)(F)F.O=C(O)C(F)(F)F (centres unmarked) [GSK1287544] was tested. Which “%Inh” value did it give?
Answer: 15%

Question: How did the “%Inh” value turn out when CCS(=O)(=O)c1ccc(OC)c(Nc2nccc(-c3c(-c4cccc(NC(=O)c5c(F)cccc5F)c4)nn4ncccc34)n2)c1 [GSK326180] was run?
Answer: 7%

Question: How did the “%Inh” value turn out when CCn1c(-c2nonc2N)nc2c(C#CC(C)(C)O)ncc(OCCCCN)c21.O=C(O)C(F)(F)F.O=C(O)C(F)(F)F [GSK507274] was run?
Answer: 29%

Question: For Cl.Cl.NCC(NC(=O)c1cc(-c2ccccc2)c(-c2ccnc3[nH]ccc23)s1)c1ccccc1 (centres unmarked) [GSK1321561], which “%Inh” value is on record?
Answer: 50%

Question: How did the “%Inh” value turn out when Clc1ccc(-c2nn3ncccc3c2-c2ccnc(Nc3ccc4c(c3)OCCO4)n2)cc1 [GW829116] was run?
Answer: 0%

Question: For Cc1ccc(C)c(NC(=O)NC2CCN(c3ccnc(Nc4ccc(F)cc4)n3)C2)c1 (centres unmarked) [GSK1379720], which “%Inh” value is on record?
Answer: 43%

Question: For CN1CCN(Cc2cccc(-c3ccc4c(Nc5ccc(Oc6ccccc6)cc5)ccnc4c3)c2)CC1 [GW578342], which “%Inh” value is on record?
Answer: 22%

Question: For O=C(O)C(F)(F)F.O=C(O)C(F)(F)F.O=c1[nH]ccc2nc(N[C@@H]3CCCNC3)nc(Nc3ccc(S(=O)(=O)N4CCOCC4)cc3)c12 [GSK2177277], which “%Inh” value is on record?
Answer: 95.7%

Question: How did the “%Inh” value turn out when COc1cc(Nc2nccc(-c3c(-c4cccc(NC(=O)c5c(F)cccc5F)c4)nn4ncccc34)n2)cc(OC)c1OC [GSK327238] was run?
Answer: 0%

Question: With O=C(NC1CCN(c2ccnc(Nc3ccc(F)cc3)n2)C1)c1cc2ccccc2s1 (centres unmarked) [GSK1379716] as the compound, how does the “%Inh” value read?
Answer: 34%

Question: With Cl.c1ccc(-c2ccc3c(Nc4ccc5[nH]ncc5c4)ccnc3c2)nc1 [GW440137] as the compound, how does the “%Inh” value read?
Answer: 14%

Question: Which “%Inh” value does the source give for COc1cc(Nc2ncc3c(C)nc(-c4cc5ccccc5[nH]4)n3n2)cc(OC)c1OC [GW869516] here?
Answer: 0%

Question: For CCCCc1nn2ncccc2c1-c1ccnc(Nc2ccc(N3CCN(C)CC3)cc2)n1 [GW684941], which “%Inh” value is on record?
Answer: 47%

Question: For C[C@@H](Oc1cc(-n2cnc3cc(-c4ccnc(NCCS(C)(=O)=O)c4)ccc32)sc1C(N)=O)c1ccccc1Cl [GSK907232], which “%Inh” value is on record?
Answer: 69%

Question: How did the “%Inh” value turn out when O=C(Nc1cccc(-c2nn3ccccc3c2-c2ccnc(Nc3cccc(F)c3)n2)c1)c1c(F)ccc(F)c1Cl [GSK357952] was run?
Answer: 7%

Question: CCc1ccc(-c2ccc3c(c2)-c2c(cnn2C)S(=O)(=O)N3C)cc1 was tested. Which “%Inh” value did it give?
Answer: 0%
